In PubChem BioAssay AID2620 (National Center for Advancing Translational Sciences (NCATS), 2010):
Results filed as inconclusive are left out. Activity calls are given as the source filed them. Calls follow the shape of the dose curve; as a rule, active = well fitted curve in the direction sought with a large enough effect; inconclusive = small, poorly fitted or top-dose-only effect, or another doubt; inactive = no such curve, though single readings can be large or run the other way.

target: Pyruvate kinase PKM (Homo sapiens) (UniProt P14618); test: Secondary LDH Assay for Activators of Human Pyruvate Kinase M1 Isoform: for Probe SAR; settings: purified hPK-M1, LDH-coupled NADH fluorescence kinetic; series mostly up to 58.2 µM
Source text: NIH Chemical Genomics Center [NCGC]
Matthew G. Vander Heiden, M.D., Ph.D. [Harvard Medical School, 77 Avenue Louis Pasteur, Boston, MA 02115]
Human pyruvate kinase […] (hPK-M1)enzyme was supplied as a highly purified (>95% pure) preparation from Harvard Medical School and a secondary assay was used to evaluate compounds. This assay couples the formation of pyruvate from […] using lactate dehydrogenase (LDH) and NADH. The depletion of NADH is followed in a fluorescent-based kinetic assay that follows the formation of pyruvate to lactate, as catalyzed LDH. Pyruvate kinase substrates, PEP and ADP, were present in the assay at 0.1 mM and 4 mM respectively. In this kinetic assay initial rates were determined by following the fluorescence of NADH depletion.
NCGC Assay Protocol Summary:
Three uL of substrate mix (final concentration, 50 mM Tris-Cl pH 8.0, 200 mM KCl, 15 mM MgCl2, 0.1 mM PEP, 4.0 mM ADP, and 0.2 mM NADH) was dispensed into black-solid 1536 well plates. 23 nL of compounds were delivered by a pin tool and 1 uL of enzyme mix (final concentrations, 10 nM hPK-M1 and 1 uM of LDH) was added. Plates were immediately placed in ViewLux (Perkin Elmer) and NADH fluorescence was determined at 30 second exposure intervals for between 3 and 6 minutes. Data were normalized to the uninhibited controls.

Pyruvate kinase PKM (Homo sapiens), sequence (P14618 whole entry, looked up, canonical isoform): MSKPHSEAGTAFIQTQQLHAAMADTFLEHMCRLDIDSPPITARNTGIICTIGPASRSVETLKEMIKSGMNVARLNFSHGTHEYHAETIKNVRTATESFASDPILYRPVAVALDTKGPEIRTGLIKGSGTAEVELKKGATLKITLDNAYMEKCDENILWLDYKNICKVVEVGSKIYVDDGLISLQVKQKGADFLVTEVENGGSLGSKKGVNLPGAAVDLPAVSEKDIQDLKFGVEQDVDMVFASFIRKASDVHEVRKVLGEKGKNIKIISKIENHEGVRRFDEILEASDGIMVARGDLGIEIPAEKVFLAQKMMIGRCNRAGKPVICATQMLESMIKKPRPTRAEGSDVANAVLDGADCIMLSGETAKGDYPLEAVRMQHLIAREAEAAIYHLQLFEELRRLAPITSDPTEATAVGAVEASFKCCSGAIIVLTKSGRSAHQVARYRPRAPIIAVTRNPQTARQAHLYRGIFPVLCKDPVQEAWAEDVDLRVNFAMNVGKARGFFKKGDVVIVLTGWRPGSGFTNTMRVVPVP

| SMILES | outcome |
| --- | --- |
| Cc1ccc(NS(=O)(=O)c2ccc3c(c2)CCC(=O)N3)cc1F | inactive |
| COc1cccc(N2C(=O)c3ccccc3C2=O)n1 | inactive |
| O=C1CCc2cc(S(=O)(=O)Nc3ccc(F)c(Cl)c3)ccc2N1 | inactive |
| Cc1cc(N2C(=O)c3ccccc3C2=O)no1 | inactive |
| CCNc1cccc(S(=O)(=O)N2CCN(S(=O)(=O)c3ccc4c(c3)OCCO4)CC2)c1 | inactive |
| COc1cc(N2C(=O)c3ccccc3C2=O)c2ncccc2c1 | inactive |
| Cc1ccc(NS(=O)(=O)c2ccc3c(c2)C(Cl)(Cl)C(=O)N3)cc1C | inactive |
| O=S1(=O)N=C(Oc2ccccc2Cl)c2ccccc21 | inactive |
| Cc1ccc(NS(=O)(=O)c2ccc3c(c2)CCC(C)(C)O3)cc1C | inactive |
| Cc1ccc(NS(=O)(=O)c2ccc3ccccc3c2)cc1C | inactive |
| O=C1CCc2cc(S(=O)(=O)NCc3ccccc3)ccc2N1 | inactive |
| Cc1ccc(N(C)S(=O)(=O)c2ccc3c(c2)CCC(=O)N3)cc1C | inactive |
| COc1ccccc1NS(=O)(=O)c1ccc2c(c1)CCC(=O)N2 | inactive |
| Cc1ccc(NS(=O)(=O)c2cc3c(cc2-c2cn[nH]c2)NC(=O)CO3)cc1C | inactive |
| O=C1CCc2cc(S(=O)(=O)Nc3ccc(Cl)cc3)ccc2N1 | inactive |
| Cc1cccc(OC2=NS(=O)(=O)c3ccccc32)c1 | inactive |
| Cc1ccc(NS(=O)(=O)c2cc3c(cc2N(C)C)NC(=O)CC3)cc1C | inactive |
| O=C1c2ccccc2C(=O)N1c1cccc2cccnc12 | inactive |
| Cc1ccc(NS(=O)(=O)c2cc3c(cc2F)NC(=O)CC3)cc1Cl | inactive |
| COc1cccc(Cn2ncc3c4sc(SC)cc4n(C)c3c2=O)c1 | inactive |

| SMILES | outcome |
| --- | --- |
| CC(=O)N1CCCc2cc(S(=O)(=O)Nc3ccc(C)c(C)c3)ccc21 | inactive |
| Cc1cc(C)n2c(Nc3ccccc3)c(-c3ccc(C)o3)nc2n1 | inactive |
| Cc1ccc2nc(-c3ccc(C)o3)c(NC3CCCC3)n2c1 | inactive |
| Cc1ccc(NS(=O)(=O)c2cc3c(cc2/C=C/c2ccccc2)NC(=O)CO3)cc1C | inactive |
| Cc1c(Cl)cccc1NS(=O)(=O)c1cc2c(cc1F)NC(=O)CC2 | inactive |
| O=C1c2ccccc2C(=O)N1c1cncc2ccccc12 | inactive |
| Cc1ccc(NS(=O)(=O)c2cc3c(cc2Cl)NC(=O)CO3)cc1C | inactive |
| O=C1c2ccccc2C(=O)N1c1noc2ccccc12 | inactive |
| CC(=O)N1c2ccc(S(=O)(=O)Nc3ccc(C)c(C)c3)cc2CC1C (stereo not given) | inactive |
| COc1ccc(NS(=O)(=O)c2ccc3c(c2)CCC(=O)N3)cc1 | inactive |
| Cc1ccc(NS(=O)(=O)c2cc3c(cc2N(C)C)CCC(=O)N3)cc1C | inactive |
| Cn1c2cc(S(C)=O)sc2c2cnn(Cc3cccc(O)c3)c(=O)c21 (stereo not given) | inactive |
| O=C1c2ccccc2C(=O)N1c1cc(=O)c2ccccc2[nH]1 | inactive |
| O=C1c2ccccc2C(=O)N1c1cnc2ccccc2c1 | inactive |
| Cc1ccc(NS(=O)(=O)c2ccc3c(c2)CCO3)cc1C | inactive |
| COc1ccc(-c2nc3cccc(C)n3c2Nc2ccc(C)cc2)cc1 | inactive |
| O=C1CCc2cc(S(=O)(=O)Nc3ccccc3F)ccc2N1 | inactive |
| O=C1CCc2cc(S(=O)(=O)Nc3ccc(Cl)c(Cl)c3)c(F)cc2N1 | inactive |
| Cc1ccc(NS(=O)(=O)c2cc3c(cc2N2CCCCC2)NC(=O)CC3)cc1C | inactive |
| COc1cccc(Cn2ncc3c4sc(S(C)=O)cc4n(C)c3c2=O)c1 (stereo not given) | inactive |
